Source: PubChem BioAssay
Calls of active or inactive are those of the source.

Assays:
[1] = tested on: PRMT1 (protein arginine N-methyltransferase 1); test: small molecules binding arginine methyltransferase PRMT1 – biochemical, small-molecule microarray, 635 nm fluorescence, primary screen (AID 1088); conditions: higher = more signal;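 also: binding of Prmt1 protein to compounds spotted on small-molecule microarray slides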
[2] = growth effects on S. cerevisiae YJM789 – YJM789 clinical isolate, OD600, 24 h, basal, primary screen (AID 1089); conditions: higher = more signal, called active from +8 up or from −8 down;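 also: growth of clinical yeast isolate S. cerevisiae YJM 789 seeded 1000 cells per well; test concentration not given here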
[3] = S. pombe growth modifiers, basal conditions – strain 972, OD600, 24 h, no modulator, primary screen (AID 1090);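 also: basal condition with compound alone and no growth modifier present; test concentration not given here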; conditions: S. pombe 972 growth, higher = more signal, called active from +8 up or from −8 down
[4] = budding yeast growth modifiers under rapamycin – strain BY4716, OD600, 96 h, primary screen (AID 1091); also: test concentration not given here; conditions: S. cerevisiae BY4716 + rapamycin, higher = more signal, called active from +8 up or from −8 down
[5] = biological target: Torsin-1A-interacting protein 2 (Homo sapiens) (UniProt Q8NFQ8); test: small molecules binding lysate-expressed LULL1 – cell lysate, human LULL1 lysate, 635/667 nm fluorescence, primary screen (AID 1092); conditions: small-molecule microarray, hLULL1 lysate binding, 635 nm fluorescence; higher = more signal;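 also: probe is lysate of COS7 cells overexpressing human LULL1; score merges per-feature 667 nm fluorescence with signal-to-noise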
[6] = optical density change of DRC41 E. coli – strain DRC41, OD650, 24 h, E. coli filamentation project, primary screen (AID 1093);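 also: MC1000 strain lacking acrAB efflux and sulA so SOS filamentation is blocked; test concentration not given here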; conditions: E. coli DRC41 growth, higher = more signal, called active from +8 up or from −8 down
[7] = probe aLefty2 binding to arrayed compounds – biochemical, biotinylated probe, 635/667 nm fluorescence, primary screen (AID 1094); conditions: small-molecule microarray, higher = more signal;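 also: score merges spot fluorescence near 667 nm with spot signal-to-noise ratio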
[8] = tested on: Noggin (protein binding on small-molecule microarray); test: small molecules binding Noggin protein – biochemical, 635/667 nm fluorescence, primary screen (AID 1095); conditions: 635 nm fluorescence, higher = more signal;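 also: score merges 667 nm feature fluorescence with signal to noise over triplicate slides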
[9] = biological target: Neurogenic locus notch homolog protein 3 (Homo sapiens) (UniProt Q9UM47); test: small molecules binding NOTCH3 protein – biochemical, 635/667 nm fluorescence, primary screen (AID 1096); conditions: small-molecule microarray, 635 nm fluorescence, higher = more signal
[10] = probe aEGFR binding to arrayed compounds – biochemical, biotinylated probe, 635/667 nm fluorescence, primary screen (AID 1097); conditions: small-molecule microarray, higher = more signal;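 also: probe is a biotinylated anti-EGFR antibody binding compounds printed on slides; score combines fluorescence near 667 nm and signal to noise of each spot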
[11] = tested on: Plasmodium falciparum Sir2 (PF13_0152, Sir2A); test: Plasmodium falciparum Sir2A binding compounds – biochemical, small-molecule microarray, 635 nm fluorescence, primary screen (AID 1098); conditions: fluorescence 635 nm, higher = more signal;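 also: score merges spot fluorescence intensity with its signal-to-noise ratio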
[12] = probe aDKK1 binding to arrayed compounds – biochemical, biotinylated probe, 635/667 nm fluorescence, primary screen (AID 1099); conditions: small-molecule microarray, higher = more signal;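 also: score merges 667nm spot fluorescence with signal to noise across triplicate slides; reference of the scale not given here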
[13] = probe aCHRDL2 binding to arrayed compounds – biochemical, biotinylated probe, 635/667 nm fluorescence, primary screen (AID 1100); conditions: small-molecule microarray, higher = more signal
[14] = change in splice reporter luminescence, either direction, cell-based, HEK293, spliceosome inhibition project, primary screen (AID 1101); conditions: HEK293 splicing luciferase reporter, 24 h, higher = more signal, called active from +8 up or from −8 down;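 also: HEK293 cells carrying a splicing-competent luciferase reporter gene; test concentration not given here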
[15] = biological target: Fibroblast growth factor 10 (Homo sapiens) (UniProt O15520); test: compounds binding fibroblast growth factor 10 – biochemical, small-molecule microarray, 635 nm fluorescence, primary screen (AID 1102); conditions: FGF10 binding, fluorescence 635 nm, higher = more signal
[16] = tested on: glycogen synthase kinase-3 (GSK3A per assay name; protocol says GSK3B); test: compounds binding glycogen synthase kinase-3 – biochemical, small-molecule microarray, 635 nm fluorescence, GSK3A, primary screen (AID 1103); conditions: fluorescence 635 nm, higher = more signal; also: the record names both GSK3A and GSK3B
[17] = biological target: Epidermal growth factor receptor (Homo sapiens) (UniProt P00533); test: compounds binding epidermal growth factor receptor – biochemical, small-molecule microarray, 635 nm fluorescence, primary screen (AID 1104); conditions: EGFR binding, higher = more signal;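 also: score merges 667 nm emission intensity with spot signal to noise over triplicate slides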
[18] = biological target: Follistatin-related protein 3 (Homo sapiens) (UniProt O95633); test: compounds binding follistatin-related protein 3 – biochemical, small-molecule microarray, 635 nm fluorescence, primary screen (AID 1105); conditions: FSTL3 binding, higher = more signal;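 also: score merges emission near 667 nm and signal to noise per printed spot across three slides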
[19] = biological target: Dickkopf-related protein 1 (Homo sapiens) (UniProt O94907); test: small molecules binding DKK1 protein – biochemical, small-molecule microarray, 635 nm fluorescence scan, primary screen (AID 1106); conditions: higher = more signal;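 also: score merges emission near 667 nm with signal to noise over three replicate slides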
[20] = tested on: Inhibin beta A chain (activin A); test: small molecules binding activin A – biochemical, small-molecule microarray, 635 nm fluorescence scan, primary screen (AID 1107); conditions: INHBA, higher = more signal;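 also: mouse activin A protein probed at 4.33 µg/mL on printed slides; score merges bound-protein fluorescence near 667 nm with spot signal-to-noise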

Sequence of Fibroblast growth factor 10 (Homo sapiens) (O15520 whole entry, looked up): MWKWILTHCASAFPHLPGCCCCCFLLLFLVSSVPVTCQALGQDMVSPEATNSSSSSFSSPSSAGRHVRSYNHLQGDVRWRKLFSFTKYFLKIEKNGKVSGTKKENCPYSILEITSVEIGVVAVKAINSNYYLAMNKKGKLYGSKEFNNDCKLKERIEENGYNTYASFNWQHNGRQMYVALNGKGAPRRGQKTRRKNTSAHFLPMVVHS
Sequence of Follistatin-related protein 3 (Homo sapiens) (O95633 whole entry, looked up): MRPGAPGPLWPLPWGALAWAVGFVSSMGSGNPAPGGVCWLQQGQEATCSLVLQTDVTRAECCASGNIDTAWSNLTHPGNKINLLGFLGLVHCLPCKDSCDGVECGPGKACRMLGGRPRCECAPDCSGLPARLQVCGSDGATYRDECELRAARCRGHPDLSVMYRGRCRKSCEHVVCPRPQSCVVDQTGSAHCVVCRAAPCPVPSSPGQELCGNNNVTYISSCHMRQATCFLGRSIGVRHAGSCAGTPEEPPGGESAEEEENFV
Sequence of Dickkopf-related protein 1 (Homo sapiens) (O94907 whole entry, looked up): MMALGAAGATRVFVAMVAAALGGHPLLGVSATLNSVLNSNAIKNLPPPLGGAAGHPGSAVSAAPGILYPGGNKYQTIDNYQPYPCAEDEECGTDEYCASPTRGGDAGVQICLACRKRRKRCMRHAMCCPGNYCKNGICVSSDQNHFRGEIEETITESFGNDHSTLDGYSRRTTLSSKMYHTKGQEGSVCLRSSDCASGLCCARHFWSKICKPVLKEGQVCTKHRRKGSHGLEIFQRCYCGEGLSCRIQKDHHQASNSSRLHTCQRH
Sequence of Epidermal growth factor receptor (Homo sapiens) (P00533 whole entry, looked up): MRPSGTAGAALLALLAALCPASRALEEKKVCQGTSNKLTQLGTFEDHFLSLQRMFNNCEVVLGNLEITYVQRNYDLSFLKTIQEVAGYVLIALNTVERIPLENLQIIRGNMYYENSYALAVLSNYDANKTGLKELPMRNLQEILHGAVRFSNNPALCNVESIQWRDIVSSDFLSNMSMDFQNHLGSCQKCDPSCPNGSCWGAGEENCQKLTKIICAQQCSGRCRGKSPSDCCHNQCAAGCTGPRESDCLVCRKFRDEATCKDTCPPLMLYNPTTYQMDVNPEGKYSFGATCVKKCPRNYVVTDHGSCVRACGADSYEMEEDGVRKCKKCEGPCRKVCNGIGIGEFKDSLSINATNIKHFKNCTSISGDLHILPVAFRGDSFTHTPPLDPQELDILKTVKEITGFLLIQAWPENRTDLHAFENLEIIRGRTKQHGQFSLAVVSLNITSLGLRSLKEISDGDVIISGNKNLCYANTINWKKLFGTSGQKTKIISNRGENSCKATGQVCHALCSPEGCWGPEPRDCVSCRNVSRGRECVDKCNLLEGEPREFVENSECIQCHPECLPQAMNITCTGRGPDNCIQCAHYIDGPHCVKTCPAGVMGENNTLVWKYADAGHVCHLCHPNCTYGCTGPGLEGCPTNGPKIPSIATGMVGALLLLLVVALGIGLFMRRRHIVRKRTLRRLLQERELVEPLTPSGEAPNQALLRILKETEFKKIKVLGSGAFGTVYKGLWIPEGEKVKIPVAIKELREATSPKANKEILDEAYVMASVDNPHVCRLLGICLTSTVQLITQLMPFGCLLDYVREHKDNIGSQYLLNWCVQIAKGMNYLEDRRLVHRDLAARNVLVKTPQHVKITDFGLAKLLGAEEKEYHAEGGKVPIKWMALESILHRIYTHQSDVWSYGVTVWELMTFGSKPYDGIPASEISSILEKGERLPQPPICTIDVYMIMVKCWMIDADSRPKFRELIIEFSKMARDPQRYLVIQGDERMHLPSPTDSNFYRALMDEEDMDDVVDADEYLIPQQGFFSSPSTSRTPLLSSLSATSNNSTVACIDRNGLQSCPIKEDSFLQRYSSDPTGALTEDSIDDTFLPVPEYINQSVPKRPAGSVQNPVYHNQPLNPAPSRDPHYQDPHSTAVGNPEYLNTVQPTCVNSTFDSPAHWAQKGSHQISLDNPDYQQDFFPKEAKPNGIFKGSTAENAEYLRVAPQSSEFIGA
Sequence of Torsin-1A-interacting protein 2 (Homo sapiens) (Q8NFQ8 whole entry, looked up): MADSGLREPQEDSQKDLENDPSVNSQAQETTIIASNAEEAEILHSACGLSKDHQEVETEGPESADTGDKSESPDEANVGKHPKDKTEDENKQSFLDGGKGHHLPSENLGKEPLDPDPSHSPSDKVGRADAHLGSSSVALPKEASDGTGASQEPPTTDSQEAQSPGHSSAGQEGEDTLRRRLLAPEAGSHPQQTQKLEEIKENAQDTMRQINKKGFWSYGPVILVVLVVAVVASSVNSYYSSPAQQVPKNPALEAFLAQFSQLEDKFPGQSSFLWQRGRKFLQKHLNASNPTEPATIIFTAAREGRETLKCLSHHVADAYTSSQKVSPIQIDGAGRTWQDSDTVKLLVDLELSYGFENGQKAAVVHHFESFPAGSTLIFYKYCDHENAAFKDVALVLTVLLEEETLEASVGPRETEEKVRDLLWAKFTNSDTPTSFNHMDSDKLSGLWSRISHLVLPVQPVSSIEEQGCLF
Sequence of Neurogenic locus notch homolog protein 3 (Homo sapiens) (Q9UM47 whole entry, looked up): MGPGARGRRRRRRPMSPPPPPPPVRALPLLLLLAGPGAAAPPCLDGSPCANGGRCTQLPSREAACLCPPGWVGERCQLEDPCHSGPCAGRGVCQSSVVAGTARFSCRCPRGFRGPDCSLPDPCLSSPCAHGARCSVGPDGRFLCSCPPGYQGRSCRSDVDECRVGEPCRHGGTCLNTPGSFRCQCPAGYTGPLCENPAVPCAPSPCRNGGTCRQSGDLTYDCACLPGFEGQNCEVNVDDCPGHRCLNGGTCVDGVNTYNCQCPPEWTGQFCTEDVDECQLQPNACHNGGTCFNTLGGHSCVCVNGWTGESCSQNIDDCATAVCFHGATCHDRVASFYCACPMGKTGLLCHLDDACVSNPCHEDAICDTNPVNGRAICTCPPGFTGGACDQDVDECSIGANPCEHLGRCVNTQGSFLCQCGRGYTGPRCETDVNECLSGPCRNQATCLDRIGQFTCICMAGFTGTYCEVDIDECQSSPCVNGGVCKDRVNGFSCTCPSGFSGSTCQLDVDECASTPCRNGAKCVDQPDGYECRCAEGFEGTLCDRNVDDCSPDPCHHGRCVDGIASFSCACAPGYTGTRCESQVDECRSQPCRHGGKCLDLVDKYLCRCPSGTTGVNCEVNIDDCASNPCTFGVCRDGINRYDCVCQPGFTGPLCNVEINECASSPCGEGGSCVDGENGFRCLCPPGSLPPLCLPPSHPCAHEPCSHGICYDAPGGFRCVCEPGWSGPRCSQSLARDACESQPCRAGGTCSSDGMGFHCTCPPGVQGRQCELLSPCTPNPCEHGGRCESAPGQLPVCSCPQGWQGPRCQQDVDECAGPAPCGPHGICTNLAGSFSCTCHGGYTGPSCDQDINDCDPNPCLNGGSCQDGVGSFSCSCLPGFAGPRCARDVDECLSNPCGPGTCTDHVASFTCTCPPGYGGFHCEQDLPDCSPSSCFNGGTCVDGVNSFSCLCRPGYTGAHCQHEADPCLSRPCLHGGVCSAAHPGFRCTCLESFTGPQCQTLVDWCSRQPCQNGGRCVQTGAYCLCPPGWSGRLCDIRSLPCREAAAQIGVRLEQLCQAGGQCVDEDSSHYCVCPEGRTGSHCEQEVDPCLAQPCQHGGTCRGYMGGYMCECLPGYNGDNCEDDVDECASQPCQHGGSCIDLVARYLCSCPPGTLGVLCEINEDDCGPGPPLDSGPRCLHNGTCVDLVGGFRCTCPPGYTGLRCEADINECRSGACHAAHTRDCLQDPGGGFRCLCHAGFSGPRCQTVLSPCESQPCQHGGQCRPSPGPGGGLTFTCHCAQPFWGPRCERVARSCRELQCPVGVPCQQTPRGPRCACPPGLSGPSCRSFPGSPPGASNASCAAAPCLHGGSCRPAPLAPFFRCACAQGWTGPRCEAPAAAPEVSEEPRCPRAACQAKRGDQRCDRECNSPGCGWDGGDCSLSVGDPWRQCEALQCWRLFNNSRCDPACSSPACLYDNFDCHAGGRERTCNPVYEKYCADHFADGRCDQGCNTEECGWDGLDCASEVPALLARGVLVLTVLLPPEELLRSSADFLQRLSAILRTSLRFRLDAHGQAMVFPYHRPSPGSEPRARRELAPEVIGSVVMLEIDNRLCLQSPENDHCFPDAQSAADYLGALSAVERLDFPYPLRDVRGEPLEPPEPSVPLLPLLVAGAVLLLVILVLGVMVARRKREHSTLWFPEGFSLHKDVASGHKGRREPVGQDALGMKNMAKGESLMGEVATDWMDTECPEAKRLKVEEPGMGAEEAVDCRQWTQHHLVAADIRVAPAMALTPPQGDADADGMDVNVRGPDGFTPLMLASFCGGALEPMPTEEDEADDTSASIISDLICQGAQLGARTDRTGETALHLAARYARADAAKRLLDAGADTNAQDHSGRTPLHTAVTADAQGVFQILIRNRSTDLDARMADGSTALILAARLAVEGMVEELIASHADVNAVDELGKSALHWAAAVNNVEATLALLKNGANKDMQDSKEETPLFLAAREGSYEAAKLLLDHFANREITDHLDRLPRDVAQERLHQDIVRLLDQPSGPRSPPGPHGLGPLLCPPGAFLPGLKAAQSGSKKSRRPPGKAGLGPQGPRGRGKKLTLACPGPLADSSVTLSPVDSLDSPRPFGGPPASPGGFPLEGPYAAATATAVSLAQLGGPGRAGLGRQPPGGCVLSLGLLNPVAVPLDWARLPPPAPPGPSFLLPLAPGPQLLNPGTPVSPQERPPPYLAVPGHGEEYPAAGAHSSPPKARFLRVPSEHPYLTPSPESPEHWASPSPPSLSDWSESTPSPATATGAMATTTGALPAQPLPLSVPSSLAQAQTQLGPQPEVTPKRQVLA

SMILES: C=CC[C@@H]1C=C[C@H](Oc2ccc(C)cc2)[C@@H](COC(=O)NCc2cccc3ccccc23)O1
- composite z-score [1]: 0.261
- z-score [2]: 0.697 (inactive)
- z-score [3]: -0.341 (inactive)
- z-score [4]: 0.774 (inactive)
- composite z-score [5]: 0.557
- z-score [6]: -0.61 (inactive)
- composite z-score [7]: -0.116
- composite z-score [8]: 0.725
- composite z-score [9]: -0.0971
- composite z-score [10]: -0.136
- composite z-score [11]: 0.45
- composite z-score [12]: -0.129
- composite z-score [13]: 0.0944
- z-score [14]: -0.566 (inactive)
- composite z-score [15]: 0.575
- composite z-score [16]: -0.224
- composite z-score [17]: -0.156
- composite z-score [18]: 0.201
- composite z-score [19]: 0.142
- composite z-score [20]: 1.03

SMILES: CCOC(=O)CCN1C(=O)[C@H]2[C@H]3[C@H](O)[C@H](O)CC(=NO[C@@H]4O[C@H](CO)[C@@H](O)[C@H](O)[C@H]4O)[C@@H]3CC[C@H]2C1=O
- composite z-score [1]: 1.52
- z-score [2]: -0.476 (inactive)
- z-score [3]: -0.664 (inactive)
- z-score [4]: -0.933 (inactive)
- composite z-score [5]: 0.7
- z-score [6]: 0.283 (inactive)
- composite z-score [7]: -0.0598
- composite z-score [8]: 0.381
- composite z-score [9]: 1.09
- composite z-score [10]: 0.176
- composite z-score [11]: 0.839
- composite z-score [12]: -0.188
- composite z-score [13]: -0.573
- z-score [14]: -0.104 (inactive)
- composite z-score [15]: 1.04
- composite z-score [16]: 1.26
- composite z-score [17]: 1.05
- composite z-score [18]: 1.37
- composite z-score [19]: 1.27
- composite z-score [20]: 0.898

SMILES: O=C1C2=CC[C@H]3C(=O)N(c4ccc(F)cc4F)C(=O)[C@H]3[C@H]2[C@H](O)[C@@H]2O[C@H]12
- composite z-score [1]: 0.137
- z-score [2]: -0.892 (inactive)
- z-score [3]: 0.151 (inactive)
- z-score [4]: 0.0688 (inactive)
- composite z-score [5]: -0.034
- z-score [6]: 0.601 (inactive)
- composite z-score [7]: -0.124
- composite z-score [8]: 0.526
- composite z-score [9]: 0.634
- composite z-score [10]: -0.0967
- composite z-score [11]: 0.305
- composite z-score [12]: -0.378
- composite z-score [13]: -0.778
- z-score [14]: -0.35 (inactive)
- composite z-score [15]: 0.472
- composite z-score [16]: 0.578
- composite z-score [17]: 0.347
- composite z-score [18]: 0.453
- composite z-score [19]: 0.658
- composite z-score [20]: -0.172

SMILES: O=C(NCCC[N+]1=CC=NC1c1ccccc1)N1CCCc2nc(-c3ccc(Br)cc3)ccc21 (stereo not given)
- composite z-score [1]: -0.476
- z-score [2]: -0.435 (inactive)
- z-score [3]: -1.69 (inactive)
- z-score [4]: 0.763 (inactive)
- composite z-score [5]: 0.0594
- z-score [6]: 2.39 (inactive)
- composite z-score [7]: -0.0616
- composite z-score [8]: 0.232
- composite z-score [9]: -0.378
- composite z-score [10]: -0.0183
- composite z-score [11]: 1.02
- composite z-score [12]: -0.128
- composite z-score [13]: -0.346
- z-score [14]: -0.106 (inactive)
- composite z-score [15]: 0.0448
- composite z-score [16]: 0.212
- composite z-score [17]: 0.221
- composite z-score [18]: -0.0767
- composite z-score [19]: 0.42
- composite z-score [20]: 0.435

SMILES: CCOC(=O)[C@H](Cc1ccccc1)NC(=O)CCC1CC(OC(=O)NCc2cccc3ccccc23)CC2(CCCC(COC(=O)NCCc3ccccc3OC)O2)O1 (stereo not given in full)
- composite z-score [1]: 1.4
- z-score [2]: 0.105 (inactive)
- z-score [3]: 0.503 (inactive)
- z-score [4]: 0.296 (inactive)
- composite z-score [5]: 1.95
- z-score [6]: -0.164 (inactive)
- composite z-score [7]: 0.0108
- composite z-score [8]: 0.591
- composite z-score [9]: 0.819
- composite z-score [10]: -0.0396
- composite z-score [11]: 0.405
- composite z-score [12]: -0.0537
- composite z-score [13]: -0.409
- z-score [14]: 0.223 (inactive)
- composite z-score [15]: 0.791
- composite z-score [16]: 0.583
- composite z-score [17]: 0.454
- composite z-score [18]: 1.07
- composite z-score [19]: 0.331
- composite z-score [20]: -0.251

SMILES: COC(=O)[C@H](C)NC(=O)CCC1CC(OC(=O)NCc2ccc3c(c2)OCO3)CC2(CCCC(COC(=O)NCCc3ccc(Cl)cc3)O2)O1 (stereo not given in full)
- composite z-score [1]: 0.898
- z-score [2]: 0.341 (inactive)
- z-score [3]: 0.744 (inactive)
- z-score [4]: -0.529 (inactive)
- composite z-score [5]: 0.945
- z-score [6]: 0.181 (inactive)
- composite z-score [7]: -0.14
- composite z-score [8]: 0.621
- composite z-score [9]: 0.67
- composite z-score [10]: -0.0675
- composite z-score [11]: 0.207
- composite z-score [12]: -0.146
- composite z-score [13]: -0.589
- z-score [14]: -0.51 (inactive)
- composite z-score [15]: 0.382
- composite z-score [16]: 0.591
- composite z-score [17]: 0.351
- composite z-score [18]: 0.762
- composite z-score [19]: 1.87
- composite z-score [20]: 0.219

SMILES: Cc1ccc(C(C)C)n1C(=O)OC(C)(C)C
- composite z-score [1]: 0.0565
- z-score [2]: -0.923 (inactive)
- z-score [3]: -0.817 (inactive)
- z-score [4]: -0.665 (inactive)
- composite z-score [5]: 0.345
- z-score [6]: -0.315 (inactive)
- composite z-score [7]: -0.138
- composite z-score [8]: 0.535
- composite z-score [9]: 0.915
- composite z-score [10]: -0.0549
- composite z-score [11]: -0.0286
- composite z-score [12]: -0.271
- composite z-score [13]: -0.611
- z-score [14]: -1.45 (inactive)
- composite z-score [15]: 0.789
- composite z-score [16]: 0.61
- composite z-score [17]: 0.55
- composite z-score [18]: 0.807
- composite z-score [19]: 0.768
- composite z-score [20]: -0.124

SMILES: C#CCCCON=C1[C@H]2CCn3c(=O)n([C@@H](CC)c4ccccc4)c(=O)n3[C@H]2[C@H](O)[C@@H]2O[C@H]12
- composite z-score [1]: -0.142
- z-score [2]: -0.455 (inactive)
- z-score [3]: -1.1 (inactive)
- z-score [4]: -0.533 (inactive)
- composite z-score [5]: 0.883
- z-score [6]: -0.647 (inactive)
- composite z-score [7]: -0.114
- composite z-score [8]: 1.05
- composite z-score [9]: 0.226
- composite z-score [10]: -0.042
- composite z-score [11]: 1.1
- composite z-score [12]: -0.175
- composite z-score [13]: -0.317
- z-score [14]: 6.03 (inactive)
- composite z-score [15]: 0.581
- composite z-score [16]: -0.51
- composite z-score [17]: 0.179
- composite z-score [18]: 0.34
- composite z-score [19]: 0.209
- composite z-score [20]: 0.228

SMILES: CCOC(=O)[C@H](Cc1ccccc1)NC(=O)CCC1CC(OC(=O)NCc2cccc3ccccc23)CC2(CCCC(COC(=O)NCc3ccc4c(c3)OCO4)O2)O1 (stereo not given in full)
- composite z-score [1]: -0.0058
- z-score [2]: 0.549 (inactive)
- z-score [3]: -0.02 (inactive)
- z-score [4]: 0.743 (inactive)
- composite z-score [5]: 1.8
- z-score [6]: 0.951 (inactive)
- composite z-score [7]: -0.139
- composite z-score [8]: 0.453
- composite z-score [9]: 0.227
- composite z-score [10]: 0.104
- composite z-score [11]: 0.216
- composite z-score [12]: -0.0102
- composite z-score [13]: -0.343
- z-score [14]: 0.277 (inactive)
- composite z-score [15]: 0.587
- composite z-score [16]: -0.0333
- composite z-score [17]: 0.179
- composite z-score [18]: 0.224
- composite z-score [19]: 0.141
- composite z-score [20]: 0.325

SMILES: CCN(CC)CC(O)CN1CCCCc2nc(C)c(C)cc21 (stereo not given)
- composite z-score [1]: 0.357
- z-score [2]: -1.59 (inactive)
- z-score [3]: -1.34 (inactive)
- z-score [4]: -0.425 (inactive)
- composite z-score [5]: 0.657
- z-score [6]: -0.0207 (inactive)
- composite z-score [7]: -0.343
- composite z-score [8]: 0.454
- composite z-score [9]: 0.431
- composite z-score [10]: -0.0148
- composite z-score [11]: -0.145
- composite z-score [12]: -0.33
- composite z-score [13]: -0.485
- z-score [14]: -1.7 (inactive)
- composite z-score [15]: 0.507
- composite z-score [16]: 0.709
- composite z-score [17]: 0.256
- composite z-score [18]: 0.42
- composite z-score [19]: 0.701
- composite z-score [20]: 0.29
